Active and inactive are the calls of the source.
Experiments:
[1] = system: Plasmodium falciparum Sir2 (PF13_0152, Sir2A); test: Plasmodium falciparum Sir2A binding compounds – biochemical, small-molecule microarray, 635 nm fluorescence, primary screen (AID 1098); conditions: fluorescence 635 nm, higher = more signal;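 further: score merges spot fluorescence intensity with its signal-to-noise ratio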
[2] = probe aDKK1 binding to arrayed compounds – biochemical, biotinylated probe, 635/667 nm fluorescence, primary screen (AID 1099); conditions: small-molecule microarray, higher = more signal;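 further: score merges 667nm spot fluorescence with signal to noise across triplicate slides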
[3] = probe aCHRDL2 binding to arrayed compounds – biochemical, biotinylated probe, 635/667 nm fluorescence, primary screen (AID 1100); conditions: small-molecule microarray, higher = more signal
[4] = change in splice reporter luminescence, either direction, cell-based, HEK293, spliceosome inhibition project, primary screen (AID 1101); conditions: HEK293 splicing luciferase reporter, 24 h, higher = more signal, called active from +8 up or from −8 down;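 further: HEK293 cells carrying a splicing-competent luciferase reporter gene; test concentration not given here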
[5] = biological target: Fibroblast growth factor 10 (Homo sapiens) (UniProt O15520); test: compounds binding fibroblast growth factor 10 – biochemical, small-molecule microarray, 635 nm fluorescence, primary screen (AID 1102); conditions: FGF10 binding, fluorescence 635 nm, higher = more signal
[6] = system: glycogen synthase kinase-3 (GSK3A per assay name; protocol says GSK3B); test: compounds binding glycogen synthase kinase-3 – biochemical, small-molecule microarray, 635 nm fluorescence, GSK3A, primary screen (AID 1103); conditions: fluorescence 635 nm, higher = more signal; further: the record names both GSK3A and GSK3B
[7] = biological target: Epidermal growth factor receptor (Homo sapiens) (UniProt P00533); test: compounds binding epidermal growth factor receptor – biochemical, small-molecule microarray, 635 nm fluorescence, primary screen (AID 1104); conditions: EGFR binding, higher = more signal;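 further: score merges 667 nm emission intensity with spot signal to noise over triplicate slides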
[8] = biological target: Follistatin-related protein 3 (Homo sapiens) (UniProt O95633); test: compounds binding follistatin-related protein 3 – biochemical, small-molecule microarray, 635 nm fluorescence, primary screen (AID 1105); conditions: FSTL3 binding, higher = more signal;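 further: score merges emission near 667 nm and signal to noise per printed spot across three slides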
[9] = biological target: Dickkopf-related protein 1 (Homo sapiens) (UniProt O94907); test: small molecules binding DKK1 protein – biochemical, small-molecule microarray, 635 nm fluorescence scan, primary screen (AID 1106); conditions: higher = more signal;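 further: score merges emission near 667 nm with signal to noise over three replicate slides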
[10] = system: Inhibin beta A chain (activin A); test: small molecules binding activin A – biochemical, small-molecule microarray, 635 nm fluorescence scan, primary screen (AID 1107); conditions: INHBA, higher = more signal;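 further: mouse activin A protein probed at 4.33 µg/mL on printed slides; score merges bound-protein fluorescence near 667 nm with spot signal-to-noise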
[11] = system: Human papillomavirus type 1a protein E7 (residues 44-93); test: small molecules binding HPV E7 44-93 – biochemical, small-molecule microarray, residues 44-93, 635 nm fluorescence, primary screen (AID 1108); conditions: fluorescence 635 nm, higher = more signal;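 further: E7 fragment applied at 1 µg/mL in TBST for 1 h at 4 C; score combines spot fluorescence with its signal to noise ratio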
[12] = hepatitis C replication reporter changes, two-sided – Huh7 cells, luciferase reporter, HCV replication inhibitor project, primary screen (AID 1109); conditions: Huh7 HCV replicon luciferase reporter, 48 h; higher = more signal;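 further: huh7 hepatoma cells harbouring a luciferase neomycin HCV replicon reporter; luciferase luminescence as measure of HCV replicon replication; test concentration not given here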
[13] = biological target: Left-right determination factor 2 (Homo sapiens) (UniProt O00292); test: small molecules binding LEFTY2 protein – biochemical, small-molecule microarray, 635 nm fluorescence scan, primary screen (AID 1110); conditions: higher = more signal
[14] = biological target: Calmodulin-1 (Homo sapiens) (UniProt P0DP23); test: small molecules binding calmodulin-1 with EGTA – biochemical, small-molecule microarray, Cy5-labelled CALM1, profiling panel (AID 1111); conditions: Cy5-CALM1 binding fluorescence, higher = more signal;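 further: labelled calmodulin applied in Tris saline Tween buffer holding calcium plus EGTA and DTT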
[15] = biological target: Calmodulin-1 (Homo sapiens) (UniProt P0DP23); test: small molecules binding Ca-loaded calmodulin-1 – biochemical, small-molecule microarray, Cy5-labelled CALM1, plus calcium, artefact control for SMM control-protein annotation, profiling panel (AID 1112); conditions: Cy5-CALM1 binding fluorescence, higher = more signal;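 further: score merges spot fluorescence with signal to noise from triplicate slides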
[16] = probe aWnt5a binding to arrayed compounds – biochemical, biotinylated probe, 635/667 nm fluorescence, primary screen (AID 1113); conditions: small-molecule microarray, higher = more signal;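 further: score merges 667 nm fluorescence intensity with signal-to-noise per printed feature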
[17] = probe aShh binding to arrayed compounds – biochemical, biotinylated probe, 635/667 nm fluorescence, primary screen (AID 1114); conditions: small-molecule microarray, higher = more signal;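 further: probe is biotin-labelled aShh protein from a stem cell growth factor screen; measures binding of labelled protein to compounds printed on the slide; score merges feature fluorescence at 667 nm with signal-to-noise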
[18] = probe aNog binding to arrayed compounds – biochemical, biotinylated probe, 635/667 nm fluorescence, primary screen (AID 1115); conditions: small-molecule microarray, higher = more signal;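 further: probe is biotinylated aNog protein used at 0.15 µg/mL for 1 h at 4 C; z-score combines 667 nm fluorescence of each spot with its signal to noise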
[19] = biological target: Torsin-1A-interacting protein 1 (Homo sapiens) (UniProt Q5JTV8); test: compound microarray binding of lysate hLAP1 – cell lysate, small-molecule microarray, COS7 lysate, 635/667 nm fluorescence, primary screen (AID 1116); conditions: 635 nm fluorescence, higher = more signal
[20] = biological target: Alpha-bungarotoxin (Bungarus multicinctus) (UniProt P60615); test: compounds binding labelled alpha-BTX control protein – biochemical, small-molecule microarray, Alexa647 label, 635/667 nm fluorescence, artefact control for SMM control protein annotation, profiling panel (AID 1117); conditions: alpha-BTX-A647 binding fluorescence, higher = more signal
Sequence of Alpha-bungarotoxin (Bungarus multicinctus) (P60615 whole entry, looked up): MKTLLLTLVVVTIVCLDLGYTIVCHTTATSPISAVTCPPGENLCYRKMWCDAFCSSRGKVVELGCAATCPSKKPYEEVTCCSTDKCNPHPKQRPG

Sequence of Epidermal growth factor receptor (Homo sapiens) (P00533 whole entry, looked up): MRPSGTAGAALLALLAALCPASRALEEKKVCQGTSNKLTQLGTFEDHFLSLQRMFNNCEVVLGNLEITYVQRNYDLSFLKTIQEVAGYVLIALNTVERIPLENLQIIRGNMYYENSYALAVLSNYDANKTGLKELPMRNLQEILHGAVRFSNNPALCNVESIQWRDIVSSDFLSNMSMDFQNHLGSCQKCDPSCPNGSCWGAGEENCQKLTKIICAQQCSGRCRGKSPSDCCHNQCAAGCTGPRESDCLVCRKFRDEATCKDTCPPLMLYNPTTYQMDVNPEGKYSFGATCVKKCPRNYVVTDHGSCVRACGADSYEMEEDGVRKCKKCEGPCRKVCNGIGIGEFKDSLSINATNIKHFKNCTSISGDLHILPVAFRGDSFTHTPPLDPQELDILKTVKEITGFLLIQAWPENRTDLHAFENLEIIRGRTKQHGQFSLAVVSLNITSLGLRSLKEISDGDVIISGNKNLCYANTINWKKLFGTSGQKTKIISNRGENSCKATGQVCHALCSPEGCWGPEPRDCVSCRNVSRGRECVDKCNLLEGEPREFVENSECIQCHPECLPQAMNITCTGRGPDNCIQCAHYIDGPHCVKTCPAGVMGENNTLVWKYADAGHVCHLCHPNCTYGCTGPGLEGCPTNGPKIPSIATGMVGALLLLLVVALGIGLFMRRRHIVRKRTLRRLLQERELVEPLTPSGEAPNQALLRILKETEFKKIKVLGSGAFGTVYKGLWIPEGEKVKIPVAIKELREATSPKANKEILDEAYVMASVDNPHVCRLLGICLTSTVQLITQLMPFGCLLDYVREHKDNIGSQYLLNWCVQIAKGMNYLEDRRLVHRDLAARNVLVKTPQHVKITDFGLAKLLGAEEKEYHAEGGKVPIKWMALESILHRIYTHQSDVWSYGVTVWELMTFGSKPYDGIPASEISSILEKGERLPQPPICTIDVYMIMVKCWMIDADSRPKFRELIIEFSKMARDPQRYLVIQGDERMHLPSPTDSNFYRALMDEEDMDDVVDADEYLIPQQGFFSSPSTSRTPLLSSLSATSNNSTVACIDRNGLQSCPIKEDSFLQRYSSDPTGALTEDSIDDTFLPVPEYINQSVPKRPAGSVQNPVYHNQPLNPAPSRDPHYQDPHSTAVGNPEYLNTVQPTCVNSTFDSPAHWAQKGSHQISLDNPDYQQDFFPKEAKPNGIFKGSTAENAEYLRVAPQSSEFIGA
Sequence of Torsin-1A-interacting protein 1 (Homo sapiens) (Q5JTV8 whole entry, looked up): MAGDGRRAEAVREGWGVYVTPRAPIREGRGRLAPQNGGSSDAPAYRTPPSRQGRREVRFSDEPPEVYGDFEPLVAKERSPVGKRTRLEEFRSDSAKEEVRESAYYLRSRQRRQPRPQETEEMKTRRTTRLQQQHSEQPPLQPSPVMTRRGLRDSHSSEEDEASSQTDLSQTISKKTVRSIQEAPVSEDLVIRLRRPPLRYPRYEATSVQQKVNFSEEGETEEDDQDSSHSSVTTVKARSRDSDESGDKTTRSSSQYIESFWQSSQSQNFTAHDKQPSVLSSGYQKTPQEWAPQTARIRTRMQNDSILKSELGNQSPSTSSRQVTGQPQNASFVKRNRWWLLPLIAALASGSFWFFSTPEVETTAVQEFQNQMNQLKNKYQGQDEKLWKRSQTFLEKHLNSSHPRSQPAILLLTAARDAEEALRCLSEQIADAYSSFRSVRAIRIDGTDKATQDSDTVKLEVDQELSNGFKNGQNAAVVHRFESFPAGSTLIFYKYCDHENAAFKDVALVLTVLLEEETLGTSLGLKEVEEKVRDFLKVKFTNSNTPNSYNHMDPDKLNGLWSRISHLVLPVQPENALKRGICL
Sequence of Left-right determination factor 2 (Homo sapiens) (O00292 whole entry, looked up): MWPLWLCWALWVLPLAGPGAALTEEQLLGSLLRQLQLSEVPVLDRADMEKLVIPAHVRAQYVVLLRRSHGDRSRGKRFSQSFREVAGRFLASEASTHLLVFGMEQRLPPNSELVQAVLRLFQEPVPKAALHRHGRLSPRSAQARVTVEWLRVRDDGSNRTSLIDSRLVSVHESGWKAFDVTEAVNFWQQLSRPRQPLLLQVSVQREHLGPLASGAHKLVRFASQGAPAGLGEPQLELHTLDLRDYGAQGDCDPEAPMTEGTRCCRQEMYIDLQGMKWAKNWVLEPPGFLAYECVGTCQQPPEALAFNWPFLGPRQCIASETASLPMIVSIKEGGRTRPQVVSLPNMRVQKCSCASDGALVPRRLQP
Sequence of Fibroblast growth factor 10 (Homo sapiens) (O15520 whole entry, looked up): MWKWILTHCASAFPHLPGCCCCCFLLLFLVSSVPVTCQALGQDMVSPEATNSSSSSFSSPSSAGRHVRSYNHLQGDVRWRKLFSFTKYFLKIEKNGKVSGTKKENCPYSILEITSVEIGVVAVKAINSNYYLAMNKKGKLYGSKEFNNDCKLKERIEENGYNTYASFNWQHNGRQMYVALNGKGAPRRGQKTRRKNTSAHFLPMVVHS
Sequence of Dickkopf-related protein 1 (Homo sapiens) (O94907 whole entry, looked up): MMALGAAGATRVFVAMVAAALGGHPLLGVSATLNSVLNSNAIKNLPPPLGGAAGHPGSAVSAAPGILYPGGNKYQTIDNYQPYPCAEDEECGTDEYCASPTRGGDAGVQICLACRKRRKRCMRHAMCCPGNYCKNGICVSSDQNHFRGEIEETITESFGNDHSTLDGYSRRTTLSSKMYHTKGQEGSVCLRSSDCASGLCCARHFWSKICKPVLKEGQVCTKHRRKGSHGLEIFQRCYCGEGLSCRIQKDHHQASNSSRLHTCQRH
Sequence of Follistatin-related protein 3 (Homo sapiens) (O95633 whole entry, looked up): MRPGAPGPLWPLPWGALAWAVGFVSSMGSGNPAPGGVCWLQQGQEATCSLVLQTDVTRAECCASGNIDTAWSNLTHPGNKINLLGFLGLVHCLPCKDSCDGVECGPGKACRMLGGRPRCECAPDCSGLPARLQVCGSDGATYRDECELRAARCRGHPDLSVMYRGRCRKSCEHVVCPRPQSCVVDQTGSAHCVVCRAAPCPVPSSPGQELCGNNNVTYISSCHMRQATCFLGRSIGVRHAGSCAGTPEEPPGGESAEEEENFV

Structure (SMILES) | composite z-score [1] | composite z-score [2] | composite z-score [3] | z-score [4] | composite z-score [5] | composite z-score [6] | composite z-score [7] | composite z-score [8] | composite z-score [9] | composite z-score [10] | composite z-score [11] | z-score [12] | composite z-score [13] | composite z-score [14] | composite z-score [15] | composite z-score [16] | composite z-score [17] | composite z-score [18] | composite z-score [19] | composite z-score [20]
COCCCNC(=O)[C@@]1(Cc2ccccc2CN=[N+]=[N-])COC(c2ccc(OCCCO)cc2)=N1 | 1.59 | 1.28 | 1.39 | -0.807 (inactive) | 1.38 | 0.266 | -0.474 | -0.0087 | -1.58 | 0.731 | 0.989 | -1.97 | -0.645 | 1.78 | 0.96 | 0.299 | 0.454 | 1.75 | 2.45 | 0.911
O=C1c2ccccc2[C@@]2(Cc3ccccc3N(CC(F)(F)F)C2=O)[C@H](c2ccc(CO)cc2)N1Cc1ccccc1C(F)(F)F | -1.84 | 0.471 | 0.957 | -0.0373 (inactive) | -0.316 | -1.41 | -0.903 | -1.15 | -1.95 | 1.04 | -0.713 | 0.301 | -0.888 | -0.434 | 0.0123 | -0.104 | -0.0243 | 0.673 | -0.459 | -1.7
C=CCN1C(=O)[C@@]2(O[C@@H](CCO)[C@H]([Si](C)(C)c3ccc(OC)cc3)[C@H]2C)c2cc(N3C(=O)c4cccc5cccc3c45)ccc21 | 1 | -0.0284 | 0.392 | -3.45 (inactive) | 0.102 | 0.307 | -0.232 | -0.189 | -0.4 | 0.18 | 0.515 | -5.15 | -0.144 | 0.965 | 0.734 | -0.176 | 0.123 | 0.272 | 0.201 | 1.21
O=C(NCc1ccccc1)[C@@H]1c2ccccc2C(=O)N(Cc2ccccc2Cl)[C@H]1c1ccc(CO)cc1 | 0.447 | 1 | 1.01 | -1.05 (inactive) | 0.814 | 1.32 | 0.183 | 1.42 | 0.909 | 0.791 | 1.05 | -0.267 | 0.671 | -0.23 | 0.0368 | 0.0297 | 0.123 | 0.522 | 1.21 | 1.67
C=CCNC(=O)[C@H]1[C@@H]2C(=O)O[C@@H](c3ccccc3)[C@@H](c3ccccc3)N2[C@@H](c2ccc(OCCO)cc2)[C@]12C(=O)Nc1ccc(C#CCCO)cc12 | 1.36 | 0.299 | 0.797 | -1.26 (inactive) | 0.241 | -0.145 | -0.105 | 0.359 | -0.059 | 0.629 | 0.699 | -0.735 | -0.0631 | 0.0076 | 0.295 | -0.175 | -0.0769 | 0.332 | 1.42 | 1.9
COc1ccc([Si](C)(C)[C@@H]2[C@@H](CC(=O)N3CCC[C@H]3CO)O[C@]3(C(=O)N(Cc4ccc(I)cc4)c4ccccc43)[C@H]2C)cc1 | 0.648 | -0.0319 | 0.0052 | -1.62 (inactive) | 0.637 | 1.29 | 0.743 | 1.23 | 1.13 | 0.752 | 0.152 | -2.22 | 0.46 | 1.51 | 1.15 | -0.165 | 0.0611 | 0.201 | 0.252 | 1.31
C=C(/C(=C/C[C@H](OC(=O)c1ccncc1)c1cccc(OCCO)c1)c1cc(C(=O)OC)ccc1OC)C(C)C | 0.903 | 0.235 | 0.569 | -1.63 (inactive) | 0.493 | -0.129 | -0.763 | -0.127 | -0.227 | 0.639 | 0.0251 | -1.86 | -0.107 | -0.193 | -0.808 | -0.169 | -0.0035 | 0.0866 | -0.142 | 0.288
CCCCCN1CC=CC23O[C@@H]4/C=C\CCC(C)OC(=O)C4[C@H]2C(=O)N(CCO)[C@@H]3C1=O (stereo not given in full) | 1.3 | -0.205 | 0.791 | -0.688 (inactive) | -0.825 | -0.413 | -1.81 | -1.13 | -1.2 | 1.57 | 0.408 | 0.382 | -1.43 | -0.659 | -0.295 | -0.176 | -0.279 | 0.552 | -0.0418 | -1.7
